These results are taken from PubChem BioAssay (Tox21).

Inconclusive results are not listed. Activity calls are given as the source filed them. Calls come from the whole dose curve.
% is set by controls: 0 for no effect and ±100 for the full control effect; potency is the fitted concentration of half-maximal effect.

A short description of this assay: qHTS assay to identify small molecule antagonists of the sonic hedgehog signaling (Shh) pathway (AID 1259369). Note: nearly all actives have a fitted effect of over 45% in size. The conditions noted are these: NIH/3T3 Gli1-Luc reporter, Shh antagonist, luminescence 24 h; series mostly up to 92.4 µM; activity change, negative = inhibition: at the top concentration. An excerpt: U.S. Tox21 Program National Center for Advancing Translational Sciences [NCATS] NIH Chemical Genomics Center [NCGC] U.S. Environmental Protection Agency [EPA] National Institutes of Environmental Health Sciences [NIEHS] National Toxicology Program [NTP] U.S. Food and Drug Administration [FDA] Tox21 Assay Overview: The sonic hedgehog (Shh) pathway is essential for normal embryonic development. Dysregulation of the Shh pathway can cause severe developmental defects in organs. Therefore chemicals that interfere with the pathway are potential developmental toxicants. A cell line designated 3T3Gli1-Luc (DMB/OARSA/CFSAN/FDA, Laurel, MD), a NIH/3T3 derived clone containing stably integrated Gli1-Luc reporter is used to detect chemical interference of the Shh pathway, by changes in the expression of the firefly Luc gene under the control of the Gli1 transcriptional response element. This cell line was used to screen Tox21 libraries for identifying and prioritizing the potential developmental toxicants that interfere Shh pathway. Conditioned medium-stimulated mode was used to screen for chemicals inhibiting Shh signaling.
Tox21 Assay Protocol Summary: 3T3 Gli1-Luc cells were dispensed at 2,000 per well in 5uL of culture medium into white solid bottom 1536-well plates (Greiner Bio-One, Monroe, NC) using a Multidrop Combi (Thermo Scientific, Waltham, MA) dispenser. The assay plates were incubated at 37 C and 5% CO2 for 4hr, and then 23nL of compounds dissolved in DMSO and positive control were transferred using a Pintool station (Wako, San Diego, CA). The compound transfer was followed by the addition of 1ul conditioned medium or assay buffer using two separate tips of Flying Reagent Dispenser (FRD, Aurora Discovery, San Diego, CA). The assay plates were incubated at 37C and 5% CO2 for 24hr. For luciferase read, 4uL of Amplite Luciferase reporter gene assay reagent (AAT Bioquest, Inc. Sunnyvale, CA) was added to each well of the assay plates using FRD and incubated at room temperature for 30min. The luminescence signal was measured using a ViewLux plate reader (Perkin Elmer, Shelton, CT).
In the case of `CCCCCCCCCCCCSC`, the “activity change, negative = inhibition” value is 10.4% (inactive).
Regarding `O=S(=O)(O)c1cccc2ccccc12`, the “activity change, negative = inhibition” value is 2.29% (inactive).
For `C[C@H]1[C@H](NC(=O)/C(=N/OC(C)(C)C(=O)O)c2csc(N)n2)C(=O)N1S(=O)(=O)O` (stereo in doubt), the “activity change, negative = inhibition” value is -4.94% [at 42.5 µM] (inactive).
The same measure, in the same setting: the result for `CCNS(=O)(=O)c1ccc(C)cc1` reads 15.9% (inactive); that for `CC1=NN(c2cccc(S(=O)(=O)O)c2)C(=O)C1`, -15.7% (inactive).
Same read-out and setting: for `CCN[C@H]1C[C@H](C)S(=O)(=O)c2sc(S(N)(=O)=O)cc21` the value was 9.99% [at 42.5 µM] (inactive).
For `NC(CCC(=O)O)C(=O)O` (stereo not given), the “activity change, negative = inhibition” value is 0.66% (inactive).
On to `C[C@@H]1CCC[C@H](C)N1`, for which the “activity change, negative = inhibition” value was 17% [at 42.5 µM] (inactive).
Take `O=[N+]([O-])c1cncn1CCN1CCOCC1`: the “activity change, negative = inhibition” value was 21.4% [at 42.5 µM] (inactive).
Still for that read-out and setting: the result for `O=C(O)CNC(=O)c1ccc(CO)o1` reads 27% (inactive).
`O=S(=O)(O)c1cc(O)c(O)c(S(=O)(=O)O)c1`: the “activity change, negative = inhibition” value was 0% (inactive).
Same read-out and setting: the result for `Cc1ccccc1N=C(N)N=C(N)N` reads -16.2% (inactive); that for `NCCCC[C@H](N[C@@H](CCc1ccccc1)C(=O)O)C(=O)N1CCC[C@H]1C(=O)O`, 10.5% [at 42.5 µM] (inactive); that for `CCO[Si](OCC)(OCC)c1ccccc1`, 0% (inactive).
On to `C=C(C)C(=O)OCC1CCCO1` (stereo not given), for which the “activity change, negative = inhibition” value was 27.6% (inactive).
`CN1CCN(c2cc3c(nn2)Oc2ccccc2N3C)CC1`: the activity change, negative = inhibition was -8.36% [at 19 µM] (inactive).
In the case of `CN1CCC(=C2c3ccccc3CCc3cccnc32)CC1`, the Potency was 13.3 µM (active).
In the case of `CC1=CC(=O)[C@H]2C[C@@H]1C2(C)C`, the “activity change, negative = inhibition” value was 21.1% (inactive).
In the case of `C=COC(=O)C(C)(CC)CCC(C)C` (stereo not given), the “activity change, negative = inhibition” value is 11.3% (inactive).
Still for that read-out and setting: the result for `CN(C)CCCN(C)CCCN(C)C` reads 5.39% (inactive).
Turning to `CCCO[Si](OCCC)(OCCC)OCCC`, the “activity change, negative = inhibition” value is 23.1% (inactive).
On to `COc1cc(C)nc(-n2nc(C)cc2OC)n1`, for which the “activity change, negative = inhibition” value is 0.0364% [at 42.5 µM] (inactive).
Turning to `CCOC(=O)OC(C)OC1=C(C(=O)Nc2ccccn2)N(C)S(=O)(=O)c2ccccc21` (stereo not given), the “activity change, negative = inhibition” value is 17.9% [at 42.5 µM] (inactive).
On the same count and under the same terms, the result for `CCC(C(=O)NC(=O)NC(C)=O)c1ccccc1` (stereo not given) reads 9.57% [at 42.5 µM] (inactive); that for `CCCOC(=O)CC`, 4.07% (inactive).
Turning to `CC(=O)C1CCCCC1=O` (stereo not given), the “activity change, negative = inhibition” value was -15.4% (inactive).
As for `Cc1ccc(C(=O)c2ccc(CC(=O)O)n2C)cc1`, the “activity change, negative = inhibition” value was 12.3% [at 42.5 µM] (inactive).
For `CC(C)(C)OC(=O)c1cccc(N)c1`, the “activity change, negative = inhibition” value was -4.67% (inactive).
The same measure, in the same setting: for `CO[C@@]1(NC(=O)C(C(=O)O)c2ccc(O)cc2)C(=O)N2C(C(=O)O)=C(CSc3nnnn3C)CO[C@@H]21` (stereo not given in full) the value was 14.5% [at 42.5 µM] (inactive); for `C[C@H]1C[C@H]2[C@@H]3CCC4=CC(=O)C=C[C@]4(C)[C@H]3C(=O)C[C@]2(C)[C@@]1(O)C(=O)CO`, -2.43% [at 42.5 µM] (inactive); for `CC(C)(C)C(=O)Oc1ccc(S(=O)(=O)Nc2ccccc2C(=O)NCC(=O)O)cc1`, 6.71% [at 42.5 µM] (inactive).
`CC(=O)Nc1ccc(OCC(O)CNC(C)C)cc1` (stereo not given): the “activity change, negative = inhibition” value was 14.2% [at 42.5 µM] (inactive).
In the case of `O=C(CO)[C@@H](O)[C@H](O)[C@@H](O)CO`, the “activity change, negative = inhibition” value is 9.28% [at 42.5 µM] (inactive).
On to `CCCc1ncc(C[n+]2ccccc2C)c(N)n1`, for which the “activity change, negative = inhibition” value was 10.1% [at 42.5 µM] (inactive).
Regarding `CC(=O)N1C[C@H](O)C[C@H]1C(=O)O`, the “activity change, negative = inhibition” value was 29.7% [at 42.5 µM] (inactive).
In the case of `CCN1CCOCC1`, the “activity change, negative = inhibition” value was 27.5% (inactive).
As to `FB(F)F`, the “activity change, negative = inhibition” value is 5.83% (inactive).
For the compound `CCCCN1C=CN(C)C1`, the activity change, negative = inhibition is 0.745% [at 19 µM] (inactive).
The same measure, in the same setting: for `CC(C)(CCC(=O)O)C(=O)O` the value was 7.23% (inactive); for `Nc1ccn([C@@H]2O[C@H](CO)[C@@H](O)C2(F)F)c(=O)n1`, -5.38% [at 42.5 µM] (inactive).
